According to PubChem BioAssay AID1159580 (chemical genetic matrix, 2015):
The whole screen tested about 5,500 compounds, of which about 2,000 (36%) were called active. Roughly 18% stayed inconclusive and do not appear here. Cut-off read from the data, not from the text of the source: active = normalized growth mostly below about 0.91 (no sharp cut-off); inconclusive = no clear call, values can overlap the other calls; inactive = mostly above about 0.92. Some of the results follow.

Test: chemical genetic growth profiling, strain panel (AID 1159580);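 note: tested at 20 µM; growth read once vehicle control cultures reached saturation at 30 °C; 1 = growth at the plate median or of vehicle wells; lower values mean less growth of the strain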
Conditions: growth OD

Measured: normalized growth

COc1ccc2c(C)cc(=O)oc2c1
inactive: S. cerevisiae deletion strains, locus YJL187C, strain SWE1 (second series), active compounds read low 1.02 | S. cerevisiae deletion strains, locus YJL187C, strain SWE1, active compounds read low 0.997 | S. cerevisiae deletion strains, locus YJR066W, strain TOR1, active compounds read low 0.933 | S. cerevisiae deletion strains, locus YKL009W, strain mrt4, active compounds read low 1.02 | S. cerevisiae deletion strains, locus YKL068W, active compounds read low 1.03 | S. cerevisiae deletion strains, locus YKL085W, strain MDH1 (second series), active compounds read low 1.01 | S. cerevisiae deletion strains, locus YKL085W, strain MDH1, active compounds read low 1.01 | S. cerevisiae deletion strains, locus YKL160W, strain elf1, active compounds read low 1 | S. cerevisiae deletion strains, locus YKL190W, strain CNB1, active compounds read low 1 | S. cerevisiae deletion strains, locus YKR001C, strain vps1, active compounds read low 1.03 | S. cerevisiae deletion strains, locus YKR026C, strain gcn3, active compounds read low 0.991 | S. cerevisiae deletion strains, locus YKR091W, strain srl3, active compounds read low 0.987 | S. cerevisiae deletion strains, locus YLL001W, strain dnm1, active compounds read low 0.986 | S. cerevisiae deletion strains, locus YLL026W, active compounds read low 1 | S. cerevisiae deletion strains, locus YLL041C, strain sdh2, active compounds read low 0.993 | S. cerevisiae deletion strains, locus YLR027C, strain aat2, active compounds read low 0.991 | S. cerevisiae deletion strains, locus YLR039C, strain RIC1, active compounds read low 1.01 | S. cerevisiae deletion strains, locus YLR058C, strain SHM2, active compounds read low 1.01 | S. cerevisiae deletion strains, locus YLR102C, strain apc9, active compounds read low 1.04 | S. cerevisiae deletion strains, locus YLR113W, strain HOG1, active compounds read low 0.998 | S. cerevisiae deletion strains, locus YLR221C, strain rsa3, active compounds read low 0.993 | S. cerevisiae deletion strains, locus YLR258W, strain gsy2, active compounds read low 0.972 | S. cerevisiae deletion strains, locus YLR262C, strain YPT6 (second series), active compounds read low 0.964 | S. cerevisiae deletion strains, locus YLR268W, strain sec22, active compounds read low 1.03 | S. cerevisiae deletion strains, locus YLR320W, strain mms22, active compounds read low 1 | S. cerevisiae deletion strains, locus YLR330W, strain CHS5, active compounds read low 1.01 | S. cerevisiae deletion strains, locus YLR342W, strain FKS1, active compounds read low 0.989 | S. cerevisiae deletion strains, locus YLR357W, strain rsc2, active compounds read low 0.966 | S. cerevisiae deletion strains, locus YLR370C, strain arc18, active compounds read low 0.997 | S. cerevisiae deletion strains, locus YLR371W, strain rom2, active compounds read low 0.998 | S. cerevisiae deletion strains, locus YLR384C, strain iki3, active compounds read low 0.996 | S. cerevisiae deletion strains, locus YLR418C, strain cdc73, active compounds read low 1.03 | S. cerevisiae deletion strains, locus YML016C, strain PPZ1, active compounds read low 1.02 | S. cerevisiae deletion strains, locus YML032C, strain rad52, active compounds read low 1.01 | S. cerevisiae deletion strains, locus YML120C, strain ndi1, active compounds read low 1.02 | S. cerevisiae deletion strains, locus YML124C, strain tub3, active compounds read low 1.02 | S. cerevisiae deletion strains, locus YMR058W, strain fet3, active compounds read low 0.987 | S. cerevisiae deletion strains, locus YMR078C, strain ctf18, active compounds read low 1.03 | S. cerevisiae deletion strains, locus YMR125W, strain sto1, active compounds read low 0.982 | S. cerevisiae deletion strains, locus YMR129W, active compounds read low 1.01 | S. cerevisiae deletion strains, locus YMR205C, strain PFK2, active compounds read low 0.988 | S. cerevisiae deletion strains, locus YMR223W, strain ubp8, active compounds read low 1.02 | S. cerevisiae deletion strains, locus YMR231W, strain pep5, active compounds read low 0.988 | S. cerevisiae deletion strains, locus YMR307W, strain GAS1, active compounds read low 0.994 | S. cerevisiae deletion strains, locus YNL067W, strain RPL9B, active compounds read low 1.01 | S. cerevisiae deletion strains, locus YNL071W, strain lat1, active compounds read low 0.976 | S. cerevisiae deletion strains, locus YNL183C, strain NPR1, active compounds read low 0.933 | S. cerevisiae deletion strains, locus YNL209W, strain ssb2, active compounds read low 1 | S. cerevisiae deletion strains, locus YNL233W, strain BNI4, active compounds read low 1.02 | S. cerevisiae deletion strains, locus YNL248C, strain rpa49, active compounds read low 0.923 | S. cerevisiae deletion strains, locus YNL250W, strain rad50, active compounds read low 1.04 | S. cerevisiae deletion strains, locus YNL271C, strain bni1, active compounds read low 1.03 | S. cerevisiae deletion strains, locus YNL298W, strain CLA4, active compounds read low 1.01 | S. cerevisiae deletion strains, locus YNL307C, strain MCK1, active compounds read low 1.04 | S. cerevisiae deletion strains, locus YNL322C, strain KRE1 (second series), active compounds read low 1 | S. cerevisiae deletion strains, locus YNL322C, strain KRE1, active compounds read low 1.01 | S. cerevisiae deletion strains, locus YNR049C, strain mso1, active compounds read low 0.969 | S. cerevisiae deletion strains, locus YNR052C, strain pop2, active compounds read low 1.02 | S. cerevisiae deletion strains, locus YOL012C, strain htz1 0.756 | S. cerevisiae deletion strains, locus YOL147C, strain pex11, active compounds read low 1.03 | S. cerevisiae deletion strains, locus YOR001W, strain rrp6, active compounds read low 0.97 | S. cerevisiae deletion strains, locus YOR061W, strain CKA2, active compounds read low 1.01 | S. cerevisiae deletion strains, locus YOR069W, strain VPS5, active compounds read low 1.01 | S. cerevisiae deletion strains, locus YOR070C, strain gyp1, active compounds read low 1 | S. cerevisiae deletion strains, locus YOR080W, strain dia2, active compounds read low 0.99 | S. cerevisiae deletion strains, locus YOR083W, strain WHI5, active compounds read low 0.987 | S. cerevisiae deletion strains, locus YOR106W, strain vam3, active compounds read low 0.959 | S. cerevisiae deletion strains, locus YOR136W, strain idh2, active compounds read low 1.03 | S. cerevisiae deletion strains, locus YOR144C, strain elg1, active compounds read low 1.02 | S. cerevisiae deletion strains, locus YOR184W, strain ser1, active compounds read low 1.02 | S. cerevisiae deletion strains, locus YOR231W, strain MKK1, active compounds read low 0.954 | S. cerevisiae deletion strains, locus YOR265W, strain rbl2, active compounds read low 0.996 | S. cerevisiae deletion strains, locus YOR270C, strain vph1, active compounds read low 0.803 | S. cerevisiae deletion strains, locus YOR290C, strain snf2, active compounds read low 1 | S. cerevisiae deletion strains, locus YOR316C, strain cot1, active compounds read low 1.02 | S. cerevisiae deletion strains, locus YPL051W, strain arl3, active compounds read low 1.01 | S. cerevisiae deletion strains, locus YPL078C, strain atp4, active compounds read low 0.994 | S. cerevisiae deletion strains, locus YPL106C, strain sse1, active compounds read low 0.943 | S. cerevisiae deletion strains, locus YPL240C, strain hsp82, active compounds read low 1.01 | S. cerevisiae deletion strains, locus YPL256C, strain CLN2, active compounds read low 1.01 | S. cerevisiae deletion strains, locus YPR119W, strain clb2, active compounds read low 1.02 | S. cerevisiae deletion strains, locus YPR141C, strain kar3, active compounds read low 1.02 | S. cerevisiae deletion strains, locus YPR163C, strain tif3, active compounds read low 1.03 | S. cerevisiae deletion strains, locus YPR167C, strain met16, active compounds read low 1.02 | S. cerevisiae deletion strains, strain wtn01, active compounds read low 1.01 | S. cerevisiae strains, strain wild type, active compounds read low 1.01
